Her2 expr inh: inhibitors of human Her2 kinase expression; P04626; SKBR-3 HER2 protein level, AlphaScreen, 18-24 h; hits give low values; HER2 level % of control, % at 10 µM; hit rate 0.69% among 65,000;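 active means HER2 level under 5% of the carrier-only control; inconclusive means no clear call, values can overlap the other calls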;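 further: 100% = DMSO carrier and 0% = 500 nM PU-H71 HSP90 inhibitor; lower value means stronger loss of Her2 protein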
JNK3 blocker: blocks human JNK3 kinase activity; inhibition, % at 8 µM; hit rate 0.61% among 60,000; purified JNK3 kinase activity, HTS; AID 746; in the data active means inhibition above about 17%;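 further: 0% = DMSO and 100% = reference inhibitor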
Target sequence (P53779 whole entry, looked up): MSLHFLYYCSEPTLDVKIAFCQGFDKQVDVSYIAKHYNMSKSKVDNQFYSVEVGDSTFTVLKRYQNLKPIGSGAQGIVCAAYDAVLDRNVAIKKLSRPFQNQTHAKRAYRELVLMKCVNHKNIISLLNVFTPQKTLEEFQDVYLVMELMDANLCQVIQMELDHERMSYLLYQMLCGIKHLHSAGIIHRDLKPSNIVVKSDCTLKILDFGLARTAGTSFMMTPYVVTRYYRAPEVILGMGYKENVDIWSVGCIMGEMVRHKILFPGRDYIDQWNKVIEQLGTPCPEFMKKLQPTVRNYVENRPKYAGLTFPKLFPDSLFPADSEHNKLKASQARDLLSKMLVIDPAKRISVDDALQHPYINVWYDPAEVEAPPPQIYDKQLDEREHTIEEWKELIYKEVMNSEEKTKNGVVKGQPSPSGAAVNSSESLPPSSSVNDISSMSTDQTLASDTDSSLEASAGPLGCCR
PKA inh: PKA (human) kinase inhibition; P17612; PKA Kemptide phosphorylation, Kinase-Glo ATP luminescence; inhibition, % at 6 µM; hit rate 0.1% among 65,000; AID 524;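 active means inhibition above the screen-wide mean inhibition plus 3 SD, cut at about 21% in these data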
ROCK2 inh: inhibitors of human Rho kinase 2; O75116; purified ROCK2, Kinase-Glo ATP depletion luminescence; inhibition, % at 6 µM; hit rate 0.35% among 60,000; AID 604;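 active means inhibition above the screen-wide mean inhibition plus 3 SD, cut at about 18% in these data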;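 further: plate controls were DMSO wells for no effect and Y-27632 control wells after no-enzyme background subtraction for full effect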
SKBR3 24h inh: SK-BR-3 proliferation inhibitors | viability, % at 10 µM | SK-BR-3 viability, CellTiter-Glo ATP luminescence, 24 h; hits give low values | hit rate 0.47% among 41,000;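 active means viability at or below the median of all test compounds minus 3 SD, in both replicates if run twice, cut at about 45% in these data; inconclusive means duplicate replicates that disagree with each other; inactive means viability above that cutoff in every replicate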;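 further: 100% = median untreated cell wells and 0% = median positive control drug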
mHtt clearance: compounds clearing mutant huntingtin protein; AID 853; HeLa Exon1htt(103Q)mCFP, aggregate imaging; zero = plate's median compound well; hit rate 0.42% among 47,000; inhibition, % at 1.5 µM;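 active means inhibition of aggregate fluorescence above about 70%, also judged a hit by eye on the cell image, limit read from the data, passing the limit was not always enough; inconclusive means no rule stated for this call; inactive means not judged a hit on image review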;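 further: cells exposed to compound for three days before fixation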
Starred values were filed as active, the others as inactive; ? = inconclusive; . = no result shown. Shown are actives, neighbours in structure and some others; about 1.4% of the full set was active somewhere.

SMILES	Her2 expr inh	JNK3 blocker	PKA inh	ROCK2 inh	SKBR3 24h inh	mHtt clearance
N#Cc1c(/N=C/c2ccco2)sc2c1CCCCC2	94.2	-5.8	6.3	24.6*	94.3	.
CCOC(=O)C(NC(C)=O)C(OC(C)=O)c1cccc(N(CCO)CCO)c1 (configuration not stated)	89.0	2.3	4.1	3.6	96.6	.
N=c1n(CCN2CCCC2)c2ccccc2n1CC(O)c1ccco1 (configuration not stated)	91.2	4.1	-1.0	-1.1	78.9	.
CCN(CC)CCCNC(CC(=O)O)C(=O)O (configuration not stated)	103.0	2.2	-1.1	-1.1	48.1	.
Cc1cc(C)nc(SCC2COc3ccccc3O2)n1 (configuration not stated)	60.5	1.0	7.1	4.2	.	.
Cc1cc2ncn(S(=O)(=O)N3CCOCC3)c2cc1C	107.3	4.8	8.5	7.3	92.7	70.5*
Cc1c(-c2nc(N)nc(Nc3ccccc3)n2)oc2ccccc12	264.4	18.5*	2.5	-8.3	129.6	.
CCCN1C(=O)c2cc(C(=O)NCc3cccs3)ccc2C1O (configuration not stated)	99.1	3.3	6.8	-7.6	.	.
CCCc1cc(=O)n2c(nc3ccccc32)[nH]1	69.1	27.6*	9.4	7.2	78.4	-24.4
N#Cc1c(-c2ccccc2)ccn(Cc2ccc(Cl)cc2)c1=O	.	.	.	.	.	-2.0
CCn1cc(C(=O)NCCOC)c(=O)c2ccc(C)nc21	91.4	-3.3	-0.5	-0.9	.	16.5
N#C/C(=C(/O)CN1CCOCC1)c1nc2ccccc2s1	86.1	3.8	10.7	7.8	81.1	77.1*
CCOc1cc(CNc2ncc(-c3ccc(OC)cc3)n2C)ccc1O	93.0	-3.0	-3.4	-1.3	97.5	.
O=S(=O)(c1ccc(F)cc1)N(CCO)CC(O)Cn1c2ccccc2c2ccccc21 (configuration not stated)	-13.3*	.	-5.9	.	?	-6.1
COc1ccc2c(Cl)c(C(N)=O)sc2c1	63.1	18.4*	28.6*	50.2*	101.0	.
C=CCn1c(COc2ccc(CC)cc2)nnc1SC/C(O)=C(\C#N)c1nc2ccccc2[nH]1	69.8	.	5.7	.	29.2*	.
Cc1cc(Cl)ccc1NC(=O)CSc1nnc(-c2ccncc2)n1Cc1ccco1	102.1	.	-0.9	.	39.2*	65.4
CCN(CC)c1ccc2cc(C(N)=O)c(=O)oc2c1	.	.	.	.	.	4.8
CS(=O)c1nc(-c2ccc(Br)cc2)cc(-c2ccccc2)c1C#N (configuration not stated)	-21.9*	-3.3	0.2	-3.8	?	.
CN1CC2=Cc3ccccc3OC23Oc2ccccc2C=C3C1	-7.0*	7.5	7.2	2.1	91.5	-11.0
COc1cccc(Oc2cncnc2-c2ccc(OC)cc2O)c1	94.1	3.9	2.9	-0.1	67.5	73.1*
CCc1nnc(NC(=O)c2ccncc2)s1	96.8	-0.4	1.3	-0.5	75.3	.
Nc1[nH]nc2nc(N3CCCC3)nc(-c3ccccc3)c12	.	.	25.6*	.	80.6	.
CC(C(=O)OCC(=O)Nc1ccc2c(c1)OCO2)N1C(=O)c2ccccc2C1=O (configuration not stated)	99.1	7.5	-5.7	-3.7	.	.
COc1ccc(NC(=O)C(F)(OC)C(F)(F)F)c(OC)c1 (configuration not stated)	99.8	1.8	6.8	2.2	41.4*	43.6
SMILES	Her2 expr inh	JNK3 blocker	PKA inh	ROCK2 inh	SKBR3 24h inh	mHtt clearance
Clc1ccc(C2C3=C(Nc4ncnn42)c2ccccc2CC3)cc1 (configuration not stated)	.	.	.	.	.	-6.0
COc1cc2c(=O)n(Cc3ccco3)c(=O)n(CC(=O)c3cccc(Br)c3)c2cc1OC	33.9	-5.5	5.3	-0.3	41.6*	.
CC1CNCCN1S(=O)(=O)c1cccc2cnccc12 (configuration not stated)	102.5	-2.1	46.0*	107.1*	74.7	.
C=CCn1c(COc2ccccc2)nnc1SCc1ccc(C#N)cc1	109.6	1.2	5.2	8.4	90.7	54.2
Cc1ccc(C)c(S(=O)(=O)c2c(N)n(/N=C/c3ccco3)c3nc4ccccc4nc23)c1	82.4	9.5	8.5	3.3	95.2	.
CCn1cc(C(=O)Nn2cnnc2)c(=O)c2ccc(C)nc21	90.5	4.3	7.1	19.6*	.	.
O=c1cc(-c2c(F)c(F)c(F)c(F)c2F)oc2c(F)c(F)c(F)c(F)c12	.	.	1.0	.	33.6*	.
O=C(Nc1ccccc1)c1ccc(S(=O)(=O)N2CCOCC2)cc1	.	.	.	.	.	7.3
CN1C(=S)SC(C)(C)C1(C)NO (configuration not stated)	89.9	-8.5	-1.5	-2.5	71.1	-2.5
CC(C)CC(=O)O/N=C1\C(=O)N(Cc2ccc(Cl)cc2)c2ccc([N+](=O)[O-])cc21	.	.	.	.	.	6.2
CCOC(=O)C1=C(C)OC(N)=C(C#N)C1c1cc(C)sc1C (configuration not stated)	.	.	.	.	.	-0.6
N#CC1=C(SCC(=O)c2ccccc2)NC2=C(C(=O)CCC2)C1c1ccco1 (configuration not stated)	88.0	57.5*	-11.7	-10.1	96.8	.
Cc1c(C(=O)N2CCN(c3ccccc3)CC2)sc2ncnc(N3CCN(c4ccccc4)CC3)c12	93.2	0.3	2.8	0.1	.	.
CCOC(=O)C1=C(C)OC(N)=C(C#N)C1c1cc2ccccc2nc1N1CCCCC1 (configuration not stated)	61.1	22.5*	3.9	-2.2	80.2	.
CC1=CCC(Cc2nc3ccccc3o2)C1(C)C (configuration not stated)	127.5	-2.5	-1.0	1.2	91.3	76.9*
CC(C)NCC(O)Cn1c2c(c3ccccc31)CCc1c-2cnn1-c1ccccc1 (configuration not stated)	-15.7*	-26.7	10.9	1.2	2.2*	.
Cc1cccc(C)c1NC(=O)CSc1nnc(-c2ccncc2)n1Cc1ccco1	99.1	1.8	12.4	-0.2	90.5	.
c1ccc(Cc2nn3c(COc4ccccc4)nnc3s2)cc1	-20.9*	-4.1	-5.4	-2.6	99.8	-14.0
CC(=O)C1=C(C)NC(=O)NC1c1ccccc1 (configuration not stated)	266.5	.	1.9	.	65.3	.
O=C(CCCCCn1c(=S)[nH]c2cc3c(cc2c1=O)OCO3)N1CCN(C2CCCCC2)CC1	-16.0*	.	9.3	.	.	-47.0
CCNc1nc(NC(C)C)nc(NS(=O)(=O)c2ccc(Cl)cc2)n1	105.2	-0.5	-4.3	-4.1	42.4*	-20.1
CCN(CC)c1ccc2cc(NC(=O)CCC(=O)O)c(=O)oc2c1	90.8	-14.3	-5.2	-1.3	42.8*	.
Cc1ccc(S(=O)(=O)Nc2cccc3ncccc23)s1	-5.5*	3.1	-0.6	-0.9	.	-39.0
CCCCCCOC(=O)C(C#N)c1nc2ccccc2nc1N1CCN(C)CC1 (configuration not stated)	-4.8*	-6.4	9.7	3.6	4.9*	.
O=C1c2ccccc2-c2onc3ccc(NCc4ccco4)c1c23	49.7	32.9*	5.8	-7.3	105.7	.
COc1ccc(C2C(C(=O)NCc3ccco3)CCC(=O)N2c2ccc(OC)cc2)cc1 (configuration not stated)	79.5	17.3*	-1.2	2.3	101.9	.

Screening results from PubChem BioAssay.
